According to PubChem BioAssay AID624330 (Southern Research Specialized Biocontainment Screening …, 2012):
Among all 340,000 compounds or so, about 2,100 (0.62%) were called active.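 How the source made its calls: active means first-screen hits whose inhibition reached a set limit at any dose in the follow-up dose series; inconclusive means inhibition above the set first-screen limit but never retested; inactive means the rest.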 A selection follows. Results with a measured potency or affinity are listed apart.

Target: Rac GTPase-activating protein 1 (Homo sapiens) (UniProt Q9H0H5)
Sequence (Q9H0H5 whole entry, looked up): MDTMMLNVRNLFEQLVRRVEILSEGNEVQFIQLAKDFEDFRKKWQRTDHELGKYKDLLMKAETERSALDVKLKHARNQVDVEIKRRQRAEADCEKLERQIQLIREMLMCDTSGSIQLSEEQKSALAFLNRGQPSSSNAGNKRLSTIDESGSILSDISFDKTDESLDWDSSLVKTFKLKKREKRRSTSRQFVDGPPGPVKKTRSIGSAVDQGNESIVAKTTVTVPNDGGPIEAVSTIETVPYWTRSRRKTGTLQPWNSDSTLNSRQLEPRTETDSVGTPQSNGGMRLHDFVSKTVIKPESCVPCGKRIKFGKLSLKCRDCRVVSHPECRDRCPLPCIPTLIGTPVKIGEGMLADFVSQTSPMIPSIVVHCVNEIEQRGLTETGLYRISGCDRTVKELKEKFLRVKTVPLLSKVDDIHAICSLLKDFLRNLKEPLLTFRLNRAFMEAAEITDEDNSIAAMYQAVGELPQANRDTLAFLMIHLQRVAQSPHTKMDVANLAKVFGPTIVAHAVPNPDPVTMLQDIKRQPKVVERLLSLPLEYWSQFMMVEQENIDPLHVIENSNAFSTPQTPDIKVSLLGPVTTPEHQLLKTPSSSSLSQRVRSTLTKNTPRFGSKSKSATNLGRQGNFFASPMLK
Assay: MgcRacGAP GTPase-activating activity inhibitors, confirmation, biochemical, ADP Hunter fluorescence, primary and confirmatory (AID 624330);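 further: fluorescence reports GDP produced by GAP-driven GTP hydrolysis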
Details: MgcRacGAP-stimulated Rac1 GTP hydrolysis, at 30 µM, hits give high values, GST-tagged Rac1 F28L mutant substrate

inhibition, inactive:
CC1(C)CC(=O)C2=C(C1)C(c1cn(-c3ccccc3)nc1-c1ccccc1)C(C#N)=C(N)O2 (centres undefined) 2.04%
Cc1cc(Br)cc(C)c1NC(=S)NC(=O)CC(C)C 7.74%
NC(N)=NS(=O)(=O)c1ccc(N/C=C/C(=O)c2ccc(Cl)c(Cl)c2)cc1 6.29%
COC(=O)[C@H](CCSC)NC(=O)Cn1cnc2c(OCc3ccccc3)ncnc21 5.04%
COc1ccc(OCC(=O)NNC(=O)c2ccc3c(=O)n4c(nc3c2)CCC4)cc1 8.67%
COc1ccc(S(=O)(=O)N2CCN(C(=O)c3ccco3)CC2)c(C)c1C 1.7%
O=C(O)c1cc(N2C(=O)C3C4C=CC(C4)C3C2=O)ccc1N1CCOCC1 (centres undefined) 4.85%
O=C(Nc1nccs1)C1CCCN1/C=C/C(=O)C(F)(F)F (centres undefined) -1.71%
C=CCNC(=O)c1n[nH]c2c1CC(C(C)(C)CC)CC2 (centres undefined) 8.27%
CCN(Cc1ccccc1)C(=O)C1CCC(CNc2c(N3CCOCC3)c(=O)c2=O)CC1 (centres undefined) 4.88%
C=CCN1CCN(C(=O)c2cc3c(s2)CCC(CC)C3)CC1 (centres undefined) 5%
COCCn1c(SCC(=O)Nc2ccc3c(c2)OCCO3)nc2c(c1=O)SC(C)C2 (centres undefined) 8.12%
CCN1C(=O)[C@H]2[C@@H](c3ccc(C)cc3)N3C(=O)N(c4ccc(OC)cc4)C(=O)[C@@]3(Cc3ccc(Cl)cc3)[C@H]2C1=O -2.48%
C/C(CC(=O)Nc1ccc2c(c1)OCCO2)=N\NC(=O)c1ccc([N+](=O)[O-])cc1Cl 9.05%
C/C(CC(=O)Nc1ccc(N(C)C)cc1)=N\NC(=O)c1ccc(Cl)cc1Cl 21.9%
Cc1ccc(-c2cc(C(=O)Nc3ccc(S(=O)(=O)Nc4onc(C)c4C)cc3)[nH]n2)c(O)c1 -1.18%
C#CCOCCOCCOCCNc1nc(N2CCOCC2)nc(N2CCN(C(=O)[C@H](Cc3ccc(O)cc3)n3cc([C@@H](N)C(C)CC)nn3)CC2)n1 (some centres undefined) 8.21%
CCN(Cc1ccncc1)Cc1c(O)ccc2ccccc12 15.9%
CN(C)Cc1c(O)ccc2ccccc12 7.54%
COc1ccc(CN(C)Cc2c(O)ccc3ccccc23)cc1 9.58%
COc1cccc(CN(C)Cc2c(O)ccc3ccccc23)c1 3.54%
COc1ccc(/C(N)=N/OC(=O)Cc2cccs2)cc1 5.03%
CCOC(=O)C(N=Nc1nn[nH]n1)C(C)=O (centres undefined) 14.3%
CC(=O)Nc1c(F)cc(Br)cc1F 7.06%
